Assay results as given in PubChem BioAssay AID493194 (Broad Institute, 2011).
Entries with a potency or affinity are not part of this list. Inconclusive results are not listed. Activity calls are given as the source filed them.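 How the source made its calls: active means a valid curve of falling signal whose half-effect concentration is at most ten times the top tested dose; inconclusive means flat curve at 30 to 70% inhibition, or poor fit; inactive means signal rise, flat within 30%, or potency beyond limit.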

Target: Scavenger receptor class B member 1 (Mus musculus) (UniProt Q61009)
Sequence (Q61009 whole entry, looked up): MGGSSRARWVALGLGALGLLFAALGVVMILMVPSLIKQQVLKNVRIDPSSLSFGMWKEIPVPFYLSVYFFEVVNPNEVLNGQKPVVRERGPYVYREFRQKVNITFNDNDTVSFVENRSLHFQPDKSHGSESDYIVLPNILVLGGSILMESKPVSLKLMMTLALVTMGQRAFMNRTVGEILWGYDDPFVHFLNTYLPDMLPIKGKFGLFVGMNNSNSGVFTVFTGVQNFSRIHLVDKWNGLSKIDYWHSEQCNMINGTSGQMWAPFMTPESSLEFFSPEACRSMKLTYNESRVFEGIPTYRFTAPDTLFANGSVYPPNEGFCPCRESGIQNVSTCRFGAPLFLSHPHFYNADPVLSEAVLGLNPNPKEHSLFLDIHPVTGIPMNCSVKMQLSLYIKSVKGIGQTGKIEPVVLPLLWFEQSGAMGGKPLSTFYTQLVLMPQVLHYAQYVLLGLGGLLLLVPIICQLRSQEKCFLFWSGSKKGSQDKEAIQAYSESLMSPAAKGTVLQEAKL
Assay: inhibitors of SR-BI mediated HDL lipid uptake, dose response, ldlA[mSR-BI] cells, fluorescence, cherry pick (AID 493194);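 further: CHO cells lacking LDL receptor and overexpressing mouse SR-BI; cellular uptake of fluorescently labeled HDL measured as cell fluorescence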
Conditions: CHO ldlA[mSR-BI] DiI-HDL uptake fluorescence, 3 h; series mostly up to 35 µM

| Structure (SMILES) | outcome |
| --- | --- |
| O=S1(=O)N(CCN2CC=C(c3c[nH]c4cc(F)ccc34)CC2)c2cccc3c2N1CCC3 | inactive |
| O=C(Nc1ccccc1F)OC1CN2CCC1CC2 (configuration not stated) | inactive |
| COc1ccc(NC(=O)C2C3CCC(O3)C2C(=O)O)c(OC)c1 (configuration not stated) | inactive |
| CCCCCCn1c(=O)c(C(=O)Nc2cnccn2)c(O)c2ccccc21 | inactive |
| CNC1(c2ccc(F)cc2)CCCCC1 | inactive |
| CC(C)(C)c1ccc(S(=O)(=O)N2CC3CC(C2)c2cccc(=O)n2C3)cc1 (configuration not stated) | inactive |
| O=c1cccc2n1CC1CC2CN(S(=O)(=O)c2cc(Cl)ccc2Cl)C1 (configuration not stated) | inactive |
